In PubChem BioAssay (NCATS):
Results filed as inconclusive are left out. Calls come from the whole dose curve.

Assay: qHTS Assay for Lipid Storage Modulators (AID 1519)
Conditions: Drosophila S3 cells, BODIPY lipid droplet/cell ratio, laser cytometry; at 57.5 µM (top of the series); cells loaded with oleic acid
Method in brief: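 Cells seeded at 5,000 per well were treated with compounds over a concentration series and loaded with oleic acid (400 uM, as added). Lipid droplet fluorescence (488 nm excitation, 500-530 nm channel) was read by laser-scanning cytometry and normalized to 20 uM Triacsin C.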
% is set by controls: 0 for no effect and ±100 for the full control effect.

Activity change, negative = inhibition, inactive:
CS(=O)(=O)N1CCC2(CC1)CN(c1cccc(-c3ccccc3)c1)C2 -16.1%
CC(C)CN1CC[C@@]2(CCCN(C(=O)c3cnccn3)C2)C1 3.32%
Cn1cccc1C(=O)N1CCC2(CCCN(c3ccccc3)C2)CC1 1.89%
O=C(c1csnn1)N1CCC[C@@]2(CCN(Cc3nccs3)C2)C1 6.67%
O=C(c1ccco1)N1CCC2(CC1)CN(Cc1cc(C(F)(F)F)cc(C(F)(F)F)c1)C2 -5.85%
CC(C)NC(=O)N1CC[C@@]2(CCCN(C(=O)c3cc(C(F)(F)F)cc(C(F)(F)F)c3)C2)C1 1.68%
COCC(=O)N1CCC[C@@]2(CCN(Cc3ccccc3OC)C2)C1 3.26%
COc1ccccc1CN1CCCC2(CCN(S(C)(=O)=O)CC2)C1 2.11%
O=C(c1cc(C(F)(F)F)cc(C(F)(F)F)c1)N1CCC[C@@]2(CCN(Cc3ccncc3)C2)C1 7.2%
Cc1cccc(CNc2ncnc3ccc(-c4cccc(C#N)c4)cc23)c1 0.488%
O=C(c1ccncc1)N1CCC2(CC1)CCN(c1cccc(-c3ccccc3)c1)CC2 1.19%
CS(=O)(=O)N1CCC2(CC1)CN(Cc1nccs1)C2 3.27%
c1ccc(-c2cccc(N3CC[C@@]4(CCCNC4)C3)c2)cc1 1.77%
CC(=O)N1CCC2(CC1)CN(c1ccccc1)C2 6.65%
CC(C)CN1CC[C@@]2(CCCN(S(=O)(=O)c3ccccc3)C2)C1 4.19%
Cc1noc(C)c1C(=O)N1CCC[C@@]2(CCN(Cc3ccccc3)C2)C1 2.65%
O=C(c1csnn1)N1CCC2(CC1)CN(c1ccccc1)C2 4.49%
COCC(=O)N1CCC[C@@]2(CCN(C(=O)Nc3cccc(F)c3)C2)C1 2.12%
O=C(c1csnn1)N1CCC2(CC1)CN(c1ccccn1)C2 4.89%
COc1ccc(C(=O)N2CCC3(CCN(C)CC3)CC2)cc1 3.67%
CS(=O)(=O)N1CCC2(CCCN(C(=O)Nc3cccc(C#N)c3)C2)CC1 6.12%
Cc1noc(C)c1C(=O)N1CCC2(CCN(Cc3cc(C(F)(F)F)cc(C(F)(F)F)c3)CC2)CC1 2.45%
CC(C)NC(=O)N1CC2(CCN(C(=O)c3ccco3)CC2)C1 -0.739%
CC(=O)N1CCC2(CC1)CN(C(c1ccccc1)c1ccccc1)C2 1.46%
COc1ccc(NC(=O)N2CC[C@@]3(CCCN(C(=O)c4csnn4)C3)C2)cc1 5.36%
